What follows are sequences tested against C1orf64 (assay: pooled miR-30 sensor sort-seq; sequence = guide strand). Conditions: shRNA.
For ATGTAAGTCTTCATTGGTGGGG, the sensor-assay potency score (higher = more potent) was -0.782. Sequence TAGCCTCGGGAACCTCCTGGGG has a sensor-assay potency score (higher = more potent) of -1.66. Work on TTAGCCTCGGGAACCTCCTGGG yielded a sensor-assay potency score (higher = more potent) of -0.502. Work on TGTAAGTCTTCATTGGTGGGGT yielded a sensor-assay potency score (higher = more potent) of 0.329. In the case of AAGTTGAAGACCTCACAGGCGC, the sensor-assay potency score (higher = more potent) is reported as -0.73. TTTCAGTGAGTCCTTGACTGTT gave a sensor-assay potency score (higher = more potent) of -0.901. TTCAGTGAGTCCTTGACTGTTC showed a sensor-assay potency score (higher = more potent) of 0.426. ATTGGTGGGGTGACAAGCCCTC gave a sensor-assay potency score (higher = more potent) of -0.204. For TAAGTCTTCATTGGTGGGGTGA, the sensor-assay potency score (higher = more potent) was -0.373. In the case of TCAATAACAAAAGTCAGGTGAG, the sensor-assay potency score (higher = more potent) is reported as -0.224. TTGAAGACCTCACAGGCGCAGC showed a sensor-assay potency score (higher = more potent) of -1.07. TTCCCCACAGAACACGATGTAA showed a sensor-assay potency score (higher = more potent) of -1.15.

What follows are sequences tested against C1orf84 in the same assay as above. Conditions: shRNA.
Work on TCATCAAACAAGATCTCCCCTG yielded a sensor-assay potency score (higher = more potent) of -0.444. With TTTCATTAACAGGAACACCTGC the sensor-assay potency score (higher = more potent) was 0.405. In the case of TAGTTACATAGATCTCAGGCTG, the sensor-assay potency score (higher = more potent) is reported as -0.122. ATTAACAGGAACACCTGCCCAG was tested, and the sensor-assay potency score (higher = more potent) was 0.146. TTAACAGGAACACCTGCCCAGC was tested, and the sensor-assay potency score (higher = more potent) was -1.3. TTCATCAAACAAGATCTCCCCT showed a sensor-assay potency score (higher = more potent) of 0.55. TTCATTAACAGGAACACCTGCC gave a sensor-assay potency score (higher = more potent) of 0.858. TTCCTGTTCAGACAGCATCTCC gave a sensor-assay potency score (higher = more potent) of -0.954. TCCAACTCAATGACAAACCGAT was tested, and the sensor-assay potency score (higher = more potent) was -0.656. In the case of TTACATAGATCTCAGGCTGGAA, the sensor-assay potency score (higher = more potent) is reported as -0.261. TTGGTGCAGATGACTGAGGAAC gave a sensor-assay potency score (higher = more potent) of -1.39.

Each sequence was assayed against C20orf112 in the same assay as above. Conditions: shRNA.
Work on TTGTCTCGCTCTCACAGGCAGC yielded a sensor-assay potency score (higher = more potent) of -1.65. TCGTCATCATCTGCCGTCGGGG was tested, and the sensor-assay potency score (higher = more potent) was -1.61. TTTCTTGTCTCGCTCTCACAGG showed a sensor-assay potency score (higher = more potent) of -0.96. Work on TTCTTGTCTCGCTCTCACAGGC yielded a sensor-assay potency score (higher = more potent) of -0.87. TTTCATGCTGAGGTCCGTGGGC was tested, and the sensor-assay potency score (higher = more potent) was -0.763. Sequence TAGATCTCTAGACGCATCCGCT has a sensor-assay potency score (higher = more potent) of 0.0864. TTGATGGAATCGTAGCTCCCAG was tested, and the sensor-assay potency score (higher = more potent) was -1.02. For TTCATCTTGTCATTGTCCTCAT, the sensor-assay potency score (higher = more potent) was 0.226. TTCATCTGCAGAGCGCAGCAGG was tested, and the sensor-assay potency score (higher = more potent) was -0.526. With ATTGTCCTCATGGTCATCGTGG the sensor-assay potency score (higher = more potent) was -0.617. Work on ATCGTCGTCATCATCTGCCGTC yielded a sensor-assay potency score (higher = more potent) of -0.187. TTGACTGTGGAGGTTCTGCGGG gave a sensor-assay potency score (higher = more potent) of -0.683.

These sequences were tested against C20orf54 in the same assay as above. Conditions: shRNA.
Work on TTTCTCCTCTAGATACCCCTGG yielded a sensor-assay potency score (higher = more potent) of 0.0398. TTATCTGCTTGTCTTGTAGAAG gave a sensor-assay potency score (higher = more potent) of -1.04. For TTCTCCTCTAGATACCCCTGGC, the sensor-assay potency score (higher = more potent) was -0.528. TTGACGTAACTGAGGCAGCCGC gave a sensor-assay potency score (higher = more potent) of -1.38.

— the OligoGym collection
Further: reference of the scale not given here.
